Inconclusive results are not listed. Where a call stands in place of a potency, no number is given. Calls of active or inactive are those of the source. Calls come from the whole dose curve; as a rule, active = well fitted inhibition curve with a large enough effect; inconclusive = small, poorly fitted or top-dose-only effect; inactive = flat fitted curve, though single readings scatter.
molecular target: Phospholipid hydroperoxide glutathione peroxidase GPX4 (Homo sapiens) (UniProt P36969); test: Primary qHTS Assay for Inhibitors of Recombinant Selenoprotein Glutathione Peroxidase 4 (GPX4) (AID 1845192); conditions: recombinant GPX4, GR-coupled NADPH fluorescence, 15 min; series mostly up to 50 µM; note: nearly all actives have a fitted effect of over 65% in size
Procedure, shortened: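 Steps: GPX4 plus compound, 30 min RT; add GR/GSH/NADPH master mix; start with cumene hydroperoxide; read 340/450 nm fluorescence at 0 and 15 min. Finals were 200 nM GPX4, 1 mM GSH, 0.5 mM CHP, 0.5 mM NADPH, 100 nM GR.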

Phospholipid hydroperoxide glutathione peroxidase GPX4 (Homo sapiens), sequence (P36969 whole entry, looked up): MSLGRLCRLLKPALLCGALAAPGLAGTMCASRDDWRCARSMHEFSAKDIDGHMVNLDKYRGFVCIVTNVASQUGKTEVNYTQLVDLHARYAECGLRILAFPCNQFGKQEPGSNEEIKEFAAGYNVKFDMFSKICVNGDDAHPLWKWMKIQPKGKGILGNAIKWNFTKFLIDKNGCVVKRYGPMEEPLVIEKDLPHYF

| Compound | Potency |
| --- | --- |
| O=C(OCCO)c1ccccc1O | inactive |
| C=C1CC2C3CCC4=CC(=O)C=C[C@]4(C)[C@@]3(F)[C@@H](O)C[C@]2(C)[C@@]1(O)C(=O)COC(C)=O (stereo partly drawn) | inactive |
| CCN(CC)CCOC(=O)c1ccc(N)cc1Cl | inactive |
| Nc1c(CC(=O)O)cccc1C(=O)c1ccccc1 | inactive |
| C/C(=C(/CCO)SSCC1CCCO1)N(C=O)Cc1cnc(C)nc1N (stereo not drawn) | inactive |
| Cc1[nH]cnc1C[C@H]1CCc2c(C)c3ccccc3n2C1=O | inactive |
| CCN1CCCC1CNC(=O)c1cc(S(=O)(=O)CC)ccc1OC (stereo not drawn) | inactive |
| O=S(O)CNc1ccc(S(=O)(=O)c2ccc(NCS(=O)O)cc2)cc1 | inactive |
| CCCCOC(=O)C(=O)Nc1cccc(-c2nn[nH]n2)c1 | inactive |
| CC(=O)O[C@H]1C[C@@H]2CC[C@@H]3[C@H](CC[C@@]4(C)[C@H]3C[C@H](N3CC[N+](C)(C)CC3)[C@@H]4OC(C)=O)[C@@]2(C)C[C@@H]1N1CC[N+](C)(C)CC1 | inactive |
| Cc1c(N)nc(C(CC(N)=O)NCC(N)C(N)=O)nc1C(=O)NC(C(=O)NC(C)C(O)C(C)C(=O)NC(C(=O)NCCc1nc(-c2nc(C(=O)NCCCN[C@@H](C)c3ccccc3)cs2)cs1)C(C)O)C(O[C@@H]1O[C@@H](CO)[C@@H](O)[C@H](O)[C@@H]1O[C@H]1O[C@H](CO)[C@@H](O)[C@H](OC(N)=O)[C@@H]1O)c1cnc[nH]1 (stereo partly drawn) | inactive |
| CN[C@@H]1CCc2[nH]c3ccc(C(N)=O)cc3c2C1 | inactive |
| NC(=O)c1cnc(N[C@@H]2CCCC[C@@H]2N)nc1Nc1cccc(-n2nccn2)c1 | inactive |

— PubChem BioAssay (NCATS)
